Screening data (PubChem BioAssay)
The list is not random: actives were taken first. Their share in the collection is about 11%.
hNpr1 antagonist – Natriuretic polypeptide receptor (hNpr1) antagonism - Primary qHTS. Potency, µM (top dose mostly 46.3 µM), actives largely listed as inhibitors. 1.6% of 76,000 active. AID 1347048, 2019. Atrial natriuretic peptide receptor 1 (Homo sapiens), P16066. HEK293 hNpr1 GloSensor cGMP, ANP-stimulated luminescence; calls by dose curve; also: nearly all actives have a fitted effect of over 60% in size
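Compound pre-incubated 30 min at room temperature on GloSensor-loaded HEK293 cells stably carrying hNpr1 and the pGS-40F cGMP biosensor. Stimulation uses hNppA at 0.1 nM final; luminescence is taken at baseline and 20 min post-agonist.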
NIH3T3 tox – Cytotoxic Profiling in NIH 3T3 Cell Line of Diverse Libraries Using Quantitative High-Throughput Screening; NIH 3T3 viability, CellTiter-Glo ATP luminescence, 48-72 h; 4.3% of 94,000 active; Potency, µM (top dose mostly 96.7 µM), most hits filed as inhibitors; also: nearly all actives have a fitted effect of over 55% in size
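Cytotoxicity is measured as loss of cellular ATP: NIH 3T3 cells (400/well) are exposed to compound for 48 or 72 hr at 37 °C, then CellTiter-Glo luminescence is imaged after 10 min at room temperature.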
FLuc inh – Firefly luciferase inhibition profiling of diverse chemical library using quantitative high-throughput screening | purified P. pyralis luciferase, luminescence, biochemical | Potency, µM (top dose mostly 115 µM), hits mostly inhibitors | 2.5% of 76,000 active | Luciferin 4-monooxygenase (Photinus pyralis), P08659; also: nearly all actives have a fitted effect of over 65% in size
Target sequence (P08659 whole entry, looked up): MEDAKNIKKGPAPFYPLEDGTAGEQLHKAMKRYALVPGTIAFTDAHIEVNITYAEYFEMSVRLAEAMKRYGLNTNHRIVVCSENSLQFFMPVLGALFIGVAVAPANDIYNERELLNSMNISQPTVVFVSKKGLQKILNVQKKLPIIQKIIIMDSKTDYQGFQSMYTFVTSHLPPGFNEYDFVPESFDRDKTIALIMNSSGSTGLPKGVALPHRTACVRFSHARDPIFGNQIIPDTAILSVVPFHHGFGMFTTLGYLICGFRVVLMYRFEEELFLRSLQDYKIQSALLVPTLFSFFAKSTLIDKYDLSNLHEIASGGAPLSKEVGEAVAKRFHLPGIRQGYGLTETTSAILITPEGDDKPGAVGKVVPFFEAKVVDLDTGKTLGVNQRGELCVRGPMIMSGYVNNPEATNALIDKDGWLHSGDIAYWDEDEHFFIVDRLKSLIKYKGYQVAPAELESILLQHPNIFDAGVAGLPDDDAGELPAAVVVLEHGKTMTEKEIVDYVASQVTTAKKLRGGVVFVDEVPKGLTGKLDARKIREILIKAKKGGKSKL
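Cell-free enzyme assay, 10nM P. pyralis luciferase, luciferin and ATP each at 10uM. Inhibition profiled over a 6-point titration, read as luminescence.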
HEK cytotox – Cytotoxic Profiling in HEK 293 Cell Line of Diverse Libraries Using Quantitative High-Throughput Screening; HEK 293 viability, ATP luminescence (CellTiter-Glo), 48-72 h; Potency, µM (series often up to 115 µM), actives largely listed as inhibitors; 6.6% of 94,000 active; AID 1345083, 2018; also: nearly all actives have a fitted effect of over 60% in size
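HEK 293 cells seeded at 250 cells/well were exposed to compound for 48 or 72 hr at 37 degree Celsius. Viability taken as ATP content by CellTiter-Glo luminescence.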
Numbers stand for hits; 0 = inactive; ? = inconclusive; - = no result given. Unless noted, calls follow the shape of the dose curve; as a rule, active = well fitted curve in the direction sought with a large enough effect; inconclusive = small, poorly fitted or top-dose-only effect, or another doubt; inactive = no such curve, though single readings can be large; an effect the other way counts as inactive or inconclusive.

SMILES	hNpr1 antagonist	NIH3T3 tox	FLuc inh	HEK cytotox
CC(C)OC(=O)N(C)Cc1cccc(N2CCN(C(=O)c3c(Cl)cccc3Cl)CC2)c1F	-	?	-	35µM
CN(Cc1cnn(-c2ccc(F)cc2)c1)c1cc(C2CC(O)C2)ncn1 (configuration not stated)	?	?	0	28.2µM
COc1ccc(OC)c(S(=O)(=O)Nc2nc3c(s2)C[C@]2(C)CC[C@@H]4[C@H](OC(=O)[C@H]4C)[C@H]2[C@@H]3C)c1	0	?	0	?
CC(=O)N1CCC(Nc2ncccc2-c2cc(-c3ccccc3)nc3c(C)noc23)CC1	0	?	0	100µM
CC1Oc2ccc(NC(=O)Cc3ccc(F)cc3)cc2CN(CCc2ccc(F)cc2)C1=O (configuration not stated)	0	?	0	?
Cc1cccc(N2CCN(c3nccc(-c4ccccn4)n3)CC2)n1	0	0	?	?
Cc1noc(C)c1S(=O)(=O)N1CCOC[C@H](Oc2ccc(C(F)(F)F)cc2)C1	0	?	0	63µM
COc1ccc(-c2noc(Nc3cc(OC)c(OC)c(OC)c3)n2)cc1OC	0	?	0	22.4µM
CC(NC(=O)C1CCN(C(=O)c2ncn3c2COC(c2ccc(F)cc2)C3)CC1)c1ccccc1 (configuration not stated)	0	0	?	?
CC(C)N1CCN(C2CCOC3(CCN(C(=O)C4CCCCC4)CC3)C2)CC1 (configuration not stated)	-	0	-	0
COc1cccc(-c2ccc(CN3CCCC3C(=O)NCc3ccccc3)cc2)c1 (configuration not stated)	-	40µM	-	40µM
COC1CN(c2cccc(F)c2)C12CCN(S(=O)(=O)c1cccs1)CC2 (configuration not stated)	-	?	-	18µM
CC1(C(=O)N2CCOc3c(O)cc(-c4cccc(Cl)c4)cc3C2)CCCO1 (configuration not stated)	0	?	0	45µM
COc1ccc(CN2CCNc3cc(-c4ccccc4)ncc3C2)cc1	0	?	?	50.1µM
O=C(C1CC1)N(C1CCOCC1)C1CCN(S(=O)(=O)c2ccc(F)c(Cl)c2)CC1	0	0	0	0
COc1ccc(F)c(CN2CCCC(O)(CN3CCC(CCO)CC3)C2=O)c1 (configuration not stated)	0	0	0	?
COc1ccc(-c2ccc3c(n2)CN(Cc2ccccc2C)C(=O)CO3)cc1OC	0	?	0	?
NC(=O)c1ccc(Nc2cnc3ccc(-c4ccccc4)nn23)cc1	0	28.2µM	0	?
O=C(C1CCCC1)N1CCCC(n2cc(-c3nc(-c4ccccc4)no3)nn2)C1 (configuration not stated)	13µM	?	?	?
CN(C)CCCOCC1(C)COc2ccc(C(=O)Nc3cccc(Cl)c3)cc2N1 (configuration not stated)	0	?	0	35µM
O=C1CC2(CCN(C(=O)C3CCCN(C(=O)NC4CCCC4)C3)CC2)Oc2ccccc2N1 (configuration not stated)	-	0	-	?
O=C([C@H]1CCCN1C(=O)c1ccc(C(F)(F)F)cc1)N1CCC(N2CCOC2=O)CC1	-	0	-	0
CCN1c2cc(C(=O)Nc3ccc(OC(F)(F)F)cc3)ccc2C(=O)N2CCCCCC21 (configuration not stated)	0	25µM	0	32µM
COc1ccc(NC(=O)[C@@H]2C[C@@H](c3ccc(F)cc3)N(Cc3ccccc3)C2)cc1OC	0	?	0	0
O=C(NCCc1ccc(Cl)cc1)c1ccc2nnc(C3CCOCC3)n2c1	-	0	-	0
SMILES	hNpr1 antagonist	NIH3T3 tox	FLuc inh	HEK cytotox
O=C(c1ccc(F)cc1)N1CCCN(Cc2ccc3c(c2)OCO3)c2ccccc21	0	?	0	?
COc1ccc(-c2cc(N3CCC(NC(=O)c4ccc(C)c(C)c4)CC3)n[nH]2)cc1	0	?	0	?
COc1cccc(-c2ccc(CN3CCCC(NC(=O)c4cccnc4)C3)cc2)c1 (configuration not stated)	-	?	-	28µM
COc1ccc(-c2cn3cc(C(=O)NCc4ccc(F)c(F)c4)nc3s2)cc1	-	?	-	13µM
Cc1nn(-c2ccc(C(F)(F)F)cc2)c(C)c1[C@@H]1C=C[C@@H](NC(=O)NC2CCCCC2)C1	0	?	0	?
COC(=O)[C@@H]1Cc2c([nH]c3ccccc23)[C@H]2C[C@H](NCc3cccs3)C[C@@H](c3ccc(F)cc3)N21	0	22µM	0	28µM
COc1ccc(C(=O)NC2CCN(c3ccc4nnc(C5CC5)n4n3)C2)cc1 (configuration not stated)	-	0	-	0
COC(=O)C1=C(C)N=C2SC=C(CC(=O)N3CCCC3)N2C1c1ccc(OC)cc1 (configuration not stated)	0	0	0	?
COc1ccc(NC(=O)CCc2ccc3c(c2)CN(C(=O)NC(C)C)CCO3)cn1	0	0	0	79.4µM
CS(=O)(=O)c1ccc(CNC[C@H]2COCc3nc4cc(F)ccc4n32)cc1	0	?	0	?
O=C(NCc1ccccc1F)c1cc(-c2cc(Cl)cc(Cl)c2)c2nncn2n1	-	0	-	0
COc1cc(C(=O)NC2CCCN(c3cc(-c4ccccc4)[nH]n3)C2)cc(OC)c1OC (configuration not stated)	0	?	35µM	?
CNC(=O)c1ccc(-c2ccc(OC)nn2)cc1Cl	-	0	-	0
NC(=O)CN1C(=O)CO[C@H]2CN(CCCc3ccccc3)C[C@H]21	0	?	0	0
C=CCN(C)C(=O)[C@@H](C)C1CC[C@@]2(C)Cc3sc(NCCCC)nc3[C@@H](C)[C@@H]2[C@H]1O (some centres not stated)	0	35µM	?	?
O=C(NC1CCCC1)N1CCN(c2nccc(Nc3ccccc3F)n2)CC1	-	?	-	45µM
COc1cccc(NC(=O)c2ccc3c(c2)NC(C)(COCCN(C)C)CO3)c1 (configuration not stated)	0	?	?	?
O=C(CC1CCCN(c2cnn(CC3CC3)c(=O)c2)C1)NCc1ccccc1 (configuration not stated)	0	35.5µM	0	?
CCOc1ccccc1CN1CCC2(CCN(C(=O)Cc3cccc(Cl)c3)CC2)Oc2ccccc21	0	0	0	0
O=C(NC1CCN(Cc2cccc(-c3ccc(F)c(F)c3)c2)CC1)c1ccc(Cl)cc1	-	0	-	0
COCCN1CCCCCC(O)c2cc(C(=O)N3CCN(c4ccccc4F)CC3)ccc21 (configuration not stated)	0	?	0	?
COc1cc(OC)cc(C(=O)Nc2ccc(-c3nnc4n3CCCC4)cc2)c1	0	0	0	0
CC(C)(C)CN1CCOC[C@H]1c1ncc(-c2ccc(Cl)s2)[nH]1	0	?	0	79µM
COCCNc1cc(-c2ccc(Cl)cc2)nc2c(C)noc12	0	?	0	?
COc1ccccc1-c1cc(-c2cccnc2)c2cncn2c1	0	?	0	?
